High-throughput results (PubChem)
TEAD-YAP block: TEAD-YAP interaction inhibition; HEK-TIYL cells, TEAD-Gal4/YAP UAS-luciferase luminescence; inhibition, % at 9.12 µM; 640,000 compounds, 1.4% hits; in the data active = inhibition above about 32%;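 note: 0% = median of test compound wells and 100% = reference inhibitor wells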
GPR151 ag: human GPR151 activation | Q8TDV0 | activation, % at 11.2 µM | 650,000 compounds, 1% hits | PathHunter beta-arrestin GPR151 cells, luminescence; in the data active = activation above about 4.9%;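 note: 0% = median of compound wells and 100% = cells with positive control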
FBW7 act: activators of human E3 ligase FBW7. normalized activity (activation), % at 26.1 µM. 650,000 compounds, 0.13% hits. Q969H0. AlphaScreen FBW7–phospho-cyclin E peptide binding, activator screen; in the data active = normalized activity above about 1.9%;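 note: purified mutant Fbw7 with reduced substrate affinity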
Target sequence (Q969H0 whole entry, looked up): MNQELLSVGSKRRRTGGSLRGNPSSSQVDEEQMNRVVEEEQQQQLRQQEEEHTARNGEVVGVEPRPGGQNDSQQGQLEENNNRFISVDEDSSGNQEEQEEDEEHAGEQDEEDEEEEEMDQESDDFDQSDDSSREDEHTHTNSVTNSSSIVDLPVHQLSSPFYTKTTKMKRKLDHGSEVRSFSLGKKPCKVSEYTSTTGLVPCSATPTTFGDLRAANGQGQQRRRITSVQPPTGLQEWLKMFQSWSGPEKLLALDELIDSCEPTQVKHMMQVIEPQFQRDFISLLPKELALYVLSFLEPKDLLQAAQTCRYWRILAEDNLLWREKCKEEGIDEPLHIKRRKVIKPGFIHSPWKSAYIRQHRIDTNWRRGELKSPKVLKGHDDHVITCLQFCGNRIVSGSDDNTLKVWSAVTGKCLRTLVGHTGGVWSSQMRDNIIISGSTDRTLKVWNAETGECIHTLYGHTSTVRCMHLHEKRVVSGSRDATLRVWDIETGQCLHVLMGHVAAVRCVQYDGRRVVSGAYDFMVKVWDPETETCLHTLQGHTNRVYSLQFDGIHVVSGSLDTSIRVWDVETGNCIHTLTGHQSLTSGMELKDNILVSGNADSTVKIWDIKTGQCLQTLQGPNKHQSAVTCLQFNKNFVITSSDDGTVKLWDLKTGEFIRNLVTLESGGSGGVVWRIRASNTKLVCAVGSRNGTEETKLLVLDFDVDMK
MITF primary: blocks human microphthalmia-associated transcription factor; O75030; AlphaScreen MITF homodimerization, bead proximity signal; inhibition, % at 2.6 µM; 650,000 compounds, 0.91% hits; AID 1259374; in the data active = inhibition above about 50%;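 note: 0% = vehicle wells with protein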
* marks the source's active call; other numbers are inactive results. In the library only some 3.5% were active in any assay of this set; here they are far more common.

SMILES	TEAD-YAP block	GPR151 ag	FBW7 act	MITF primary
COc1cccc(/C=N\Nc2ncccc2[N+](=O)[O-])c1O	64.4*	-3.6	-1.1	3.8
CC(C)N(C(=O)c1ccc(-c2nc3ccccc3s2)cc1)C(C)C	54.2*	-0.7	-0.2	-10.6
O=C(C1CCN(S(=O)(=O)c2ccc(F)cc2)CC1)N1CCCCC1	6.7	-0.2	0.3	-8.1
CCNC1(C#N)C(=O)Nc2ccccc21 (stereo not given)	-3.0	1.0	0.1	-20.7
COC(=O)c1cn(C(=O)c2ccc(C(C)(C)C)cc2)c2ccccc12	-1.6	-0.9	0.0	-11.7
CC(=O)Nc1ccc(Nc2nc(Nc3nc4ccccc4n3C)nc3c2ncn3-c2ccsc2)cc1	43.1*	0.1	-0.1	6.8
O=C(CNC(=O)C(c1ccccc1)c1ccccc1)N/N=C\c1cc(O)ccc1[N+](=O)[O-]	-9.0	-1.0	0.0	-0.9
CCc1ccccc1NC(=O)CCn1c(=O)oc2ccccc21	4.3	1.4	-0.1	-4.6
CCC(=O)Nc1nc2c(s1)C(=O)CC(c1ccccc1)C2 (stereo not given)	52.1*	-0.3	-0.1	-3.1
NC(=O)CSc1nnc(-c2ccncc2)n1-c1cccc(C(F)(F)F)c1	-8.2	-0.5	2.6*	-7.4
Cc1ccnc2nc(C(=O)Nc3cc(Cl)ccc3Oc3ccccc3)nn12	1.9	1.8	0.0	-5.2
N=C1/C(=C\c2ccc([N+](=O)[O-])o2)C(=O)N=C2SC(N3CCCCC3)=NN12	-1.2	-0.9	-0.2	67.1*
C/C(=N/NC(=O)c1ccc(O)c(O)c1)c1ccc(C)cc1	-9.3	-0.7	0.1	6.8
COc1ccc(OC)c(NC(=O)c2cnc(N3CCN(c4ccccn4)CC3)c3ccccc23)c1	46.2*	2.7	-0.1	2.3
COc1cc2nc(-c3ccc(C(=O)NC4CC4)cc3)nc(Nc3ccc(Oc4ccccc4)cc3)c2cc1OC	34.9*	1.3	3.7*	-6.6
COc1ccc(OS(=O)(=O)c2cc(C)ccc2OC)cc1	47.6*	-1.4	-0.1	-6.3
CC1(O)Cc2[nH][nH]c(=O)c2C(c2cccc([N+](=O)[O-])c2)C1C(=O)OCc1ccccc1 (stereo not given)	-0.5	-0.7	0.8	11.7
O=C(c1ccccc1)n1c2ccccc2c2ccccc21	36.2*	-0.2	0.3	18.1
Cc1ccccc1CC(=O)Nc1cnc2cnc(-c3ccncc3)cn12	17.6	-0.1	-0.3	-4.6
Cc1cccc(OCC(=O)O/N=C(\N)c2ccc([N+](=O)[O-])cc2)c1	-2.9	0.9	-0.2	-0.2
CCc1cc(-c2n[nH]c(C)c2-c2nc3ccccc3s2)c(O)cc1OC	35.0*	-0.5	-0.2	7.1
Nc1nc(Nc2ccccc2)cc(N2CCC(N3CCOCC3)CC2)n1	-6.2	-0.8	0.0	4.3
Cc1ccc(C)c(NC(=O)c2cc3n(n2)C(C(F)(F)F)CC(c2ccc4c(c2)OCO4)N3)c1 (stereo not given)	-4.8	-0.9	0.0	0.0
COc1ccc(NC(=O)c2ccc(S(=O)(=O)N3CCc4ccccc43)cc2)c2ccccc12	60.2*	1.6	-0.1	-2.1
CS(=O)(=O)Nc1cccc(-c2ccnc(Nc3ccc(CC(N)=O)cc3)n2)c1	37.1*	-0.5	0.1	8.6
SMILES	TEAD-YAP block	GPR151 ag	FBW7 act	MITF primary
CN(CC(=O)N1CCc2ccccc21)S(=O)(=O)c1cccc2cnccc12	33.7*	-0.4	-0.1	16.2
COc1ccc(N(C)S(=O)(=O)c2ccc3c(c2)oc(=O)n3C)cc1	2.6	1.3	-0.1	19.9
COc1cccc2cc(-c3csc(N)n3)c(=O)oc12	48.8*	-9.1	-0.1	0.5
COc1ccc2c(c1)c(C(=O)N1CCN(CC#N)CC1)c(C)n2-c1ccccc1	2.5	-0.5	0.3	15.2
CN(C)c1cccc(Nc2nccc(NCc3cccc(C(F)(F)F)c3)n2)c1	27.1	1.1	-0.2	8.5
Cc1cc(C)c(O)c(CN2CCOCC2)c1	6.1	2.1	-0.1	9.9
O=C(COc1ccc(Br)cc1)OCc1ccccc1	-3.6	-1.5	1.9*	6.9
O=C(Nc1ccc(Br)cc1)c1ccc(N2C(=O)C3CCCCC3C2=O)cc1 (stereo not given)	-2.2	0.0	0.0	-5.9
Oc1ccccc1/C=N\Nc1nc2ccccc2[nH]1	-27.9	-0.1	-0.8	16.0
COc1cc(Nc2nc(SCC(=O)c3ccc(Br)cc3)nc3ccccc23)cc(OC)c1	0.0	-0.5	0.0	-4.7
COC(=O)CN(c1cc(OC)ccc1OC)S(=O)(=O)c1ccc(C)cc1	43.9*	2.0	-0.1	2.9
Cc1nc2ccc(NC(=O)c3ccc(S(=O)(=O)N(C)C)cc3)cc2c(=O)n1-c1ccc(Cl)cc1	37.6*	-0.4	0.4	18.7
O=C(CSc1nc2ccccc2s1)OCC(=O)c1ccc([N+](=O)[O-])cc1	10.3	1.5	-0.5	10.7
Cc1cc(C)c(S(=O)(=O)N2CC(=O)Nc3ccccc32)c(C)c1	55.1*	-0.8	-0.1	9.7
Clc1ccc(CN2CCN(/N=C/c3c(Cl)nc4sccn34)CC2)cc1	39.9*	2.2	-0.2	8.7
O=[N+]([O-])c1cccc(C(Nc2nccs2)c2ccc3cccnc3c2O)c1 (stereo not given)	37.9*	-0.7	-0.4	36.8
CCCNc1ccnc2c(-c3ccc(O)cc3)cnn12	96.8*	-1.5	0.0	-16.2
CCOC(=O)c1cnn(-c2nc(C)nc3sc(-c4ccccc4)cc23)c1/N=C/N(C)C	34.1*	1.8	0.0	0.0
CS(=O)(=O)N1CCc2cc(NC3CCN(Cc4ccccc4)CC3)ccc21	11.0	-1.9	0.9	18.4
COc1cc(-c2nc(C=Nc3cccc(C)c3)c(O)o2)cc(OC)c1OC	10.9	-1.6	-0.1	12.4
Cc1ccccc1C(=O)OCC(=O)c1cc(C)n(Cc2ccco2)c1C	69.2*	-1.3	0.0	13.7
CN(CC(O)Cn1c(-c2ccccc2)c(-c2ccccc2)c2ccc3ccccc3c21)C1CCCCC1 (stereo not given)	-0.4	-0.5	-0.9	11.2
CN(c1ccccc1)S(=O)(=O)c1ccc2c(c1)oc(=O)n2C	56.3*	-0.7	1.2	10.3
O=C(/C=C/c1ccc([N+](=O)[O-])cc1)N1CCCc2ccccc21	-7.3	0.6	0.2	27.9
Cc1ccc2nc(-c3ccccc3)cc(C(=O)N3CCC(C(N)=O)CC3)c2c1	1.5	-0.6	0.0	-6.9
c1ccc2[nH]c(CNc3nc(-c4ccc(N5CCOCC5)nc4)nc4c3ncn4-c3ccsc3)nc2c1	81.7*	1.8	23.2*	4.0
CC(=O)c1c(C)[nH]c(C(=O)OCc2csc(-c3ccccc3)n2)c1C	32.2*	0.3	-0.1	4.1
CC(=O)c1ccc(NC(=O)/C=C/c2cccc(Cl)c2)cc1	-81.5	3.4	-0.1	-10.7
O=C(Nc1ccc(Br)cc1)c1cnn2ccccc12	32.3*	-2.6	0.2	5.7
CCOc1cc(/C=N/NC(=O)c2nnn(-c3nonc3N)c2-c2ccccc2)ccc1O	4.1	-0.2	-0.1	-5.9
